NPC1 prom act: NPC1 promoter activation. Huh7 NPC1 promoter luciferase reporter, 24 h. Potency, µM (series often up to 9.22 µM), actives largely listed as activators. 320,000 compounds, 2.4% hits. AID 485313; note: nearly all actives have a fitted effect of over 60% in size
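Stable NPC1-promoter luciferase Huh7 line; cpd (DMSO) 24 h, 37 °C, 5% CO2; Amplite luciferase reagent 10 min RT; luminescence readout. qHTS format.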
SMN2 splice enh: increases expression of the SMN2 splice variant. HEK293 SMN2-luciferase splicing reporter, luminescence, 30-36 h. Potency, µM (titrated, usually from 46.1 µM), usual class: activators. 210,000 compounds, 2.8% hits; note: nearly all actives have a fitted effect of over 55% in size
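HEK293 cells carry an SMN2 […]–luciferase reporter in which exon 7 inclusion puts luciferase in frame. Cells were plated 10-12 h before compound addition, then incubated 30-36 h at 37C. ONE-Glo luminescence was read; sodium butyrate at 4.5 mM final served as control.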
ELG1 genotox: inducers of genotoxicity in HEK293T ELG1-luciferase cells. HEK293T ELG1-luciferase reporter, luminescence, 16 h. Potency, µM (highest dose often 46 µM), actives largely listed as activators. 330,000 compounds, 1.3% hits; note: nearly all actives have a fitted effect of over 60% in size
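Quantitative HTS format in 1536-well plates. HEK293T ELG1-luciferase reporter cells receive test compound and are incubated 16 hr at 37 °C, 5% CO2; ONE-Glo added, 30 min room temperature, then luminescence read.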
FLuc modulator: inhibits or activates purified firefly luciferase, miR-21 counter-screen | purified FLuc, Km substrates, luminescence inhibition | Potency, µM (series often up to 57.5 µM), actives largely listed as inhibitors | 360,000 compounds, 6.9% hits; note: nearly all actives have a fitted effect of over 55% in size
Target sequence (P08659 whole entry, looked up): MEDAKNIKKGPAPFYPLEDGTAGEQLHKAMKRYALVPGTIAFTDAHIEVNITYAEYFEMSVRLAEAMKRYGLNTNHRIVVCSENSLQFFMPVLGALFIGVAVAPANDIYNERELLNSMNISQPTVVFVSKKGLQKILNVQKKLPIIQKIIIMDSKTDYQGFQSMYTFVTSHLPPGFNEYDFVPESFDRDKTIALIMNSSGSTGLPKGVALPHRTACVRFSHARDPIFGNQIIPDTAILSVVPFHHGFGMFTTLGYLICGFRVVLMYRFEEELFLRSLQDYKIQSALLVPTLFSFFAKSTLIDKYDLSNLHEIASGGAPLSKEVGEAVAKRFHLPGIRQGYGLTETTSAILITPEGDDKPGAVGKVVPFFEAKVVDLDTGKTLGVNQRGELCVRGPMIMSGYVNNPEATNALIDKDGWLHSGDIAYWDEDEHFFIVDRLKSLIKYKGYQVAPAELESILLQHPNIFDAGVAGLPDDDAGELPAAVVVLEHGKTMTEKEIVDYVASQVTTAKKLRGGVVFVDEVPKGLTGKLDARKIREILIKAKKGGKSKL
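Purified P. pyralis luciferase, 10 nM final, with Km-level 10 uM D-luciferin and 10 uM ATP in 50 mM Tris acetate pH 7.5, 10 mM Mg acetate, 0.01% Tween-20, 0.05% BSA; 6-point qHTS titration about 60 µM downward; luminescence read.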
ELG1 DNA repair: ELG1-dependent DNA repair inhibition. HEK293T ELG1-luciferase reporter, luminescence, 16 h; DNA damage induced by 5-fluorouridine. Potency, µM (titrated, usually from 46.1 µM), actives largely listed as inhibitors. 330,000 compounds, 2.3% hits. AID 504467; note: nearly all actives have a fitted effect of over 55% in size
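Overnight (16 hr) co-exposure of 2,000 cells/well to 5-fluorouridine and compound at 37 °C preceded detection. Luciferase was quantified via ONE-Glo luminescence; loss of signal denotes inhibition.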
Rab9 promoter act: activates the Rab9 promoter. Huh7 Rab9 promoter-luciferase reporter, luminescence, 24 h. Potency, µM (series often up to 9.22 µM), actives largely listed as activators. 320,000 compounds, 2.8% hits; note: nearly all actives have a fitted effect of over 60% in size
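Luminescence read-out: Huh7 cells stably expressing Rab9-luciferase, treated 24 h with compound at 37 °C, then lysed with luciferase reagent for 10 min at ambient before reading.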
A number is an active result; - = inactive; ? = inconclusive; . = not tested or not shown. Most compounds without a hit are left out; they make up all but 9.3% or so of the library. Calls come from the whole dose curve; as a rule, active = well fitted curve in the direction sought with a large enough effect; inconclusive = small, poorly fitted or top-dose-only effect, or another doubt; inactive = no such curve, though single readings can be large; an effect the other way counts as inactive or inconclusive.

SMILES | NPC1 prom act | SMN2 splice enh | ELG1 genotox | FLuc modulator | ELG1 DNA repair | Rab9 promoter act
O=C1c2ccc3c4c(ccc(c24)C(=O)N1c1cccc(O)c1)C(=O)N(c1cccc(O)c1)C3=O | - | . | - | - | 6.51µM | -
Cc1nn(-c2nc3ccccc3s2)c(N)c1-c1ccccc1 | 2.51µM | 7.08µM | ? | 1.9µM | ? | 2.24µM
COc1cc2c(C#N)c(N3CCCC3)nc(N)c2c(N)n1 | - | . | - | 17µM | - | -
COc1ccc2nc(NC(=O)c3ccc(-n4nc(C)cc4C)cc3)sc2c1 | - | - | - | - | ? | -
O=C(CCSc1ccccc1)N1CCCC1 | 2.51µM | 11.2µM | ? | 16.9µM | ? | 2.82µM
Cc1cccc(NC(=O)C2CCCN(S(=O)(=O)c3c(C)noc3/C=C/N(C)C)C2)c1C (configuration not stated) | . | - | . | - | . | .
CC(=O)c1ccc(N2CCN(C(=O)C3CCN(S(=O)(=O)Cc4ccccc4)CC3)CC2)cc1 | - | . | - | - | 18µM | -
NC(=O)Cn1c(=O)n(CCCCCC(=O)NCc2ccc(F)cc2)c(=O)c2sccc21 | . | - | . | - | . | .
O=C(NC(Cc1ccccc1)c1nc2ccccc2[nH]1)c1cccc([N+](=O)[O-])c1 (configuration not stated) | - | . | - | - | - | -
COc1cc(NC(=S)NC(=O)c2cccs2)ccc1NC(=O)C(C)C | - | - | - | ? | - | -
COc1ccc(Cl)cc1NC(=O)CN1c2ccccc2CC1C (configuration not stated) | - | - | - | - | ? | -
CC1Cc2ccccc2N1C(=O)CN1CCC(C(N)=O)CC1 (configuration not stated) | - | - | - | - | - | -
Cc1cccn2c(=O)c(C=C(C#N)C#N)c(N3CCN(C)CC3)nc12 | - | . | - | - | - | -
O=C(COc1ccc(Br)cc1Br)NC1CCCC1 | - | - | - | 16.9µM | ? | -
COc1ccccc1NC(=O)C(=O)Nc1ccccn1 | 4µM | 16µM | ? | 8.5µM | ? | 3.2µM
O=C(O)c1ccc(/C=C/c2ccc3cccc(O)c3n2)cc1 | 3.5µM | 22µM | ? | 2.4µM | ? | 3.5µM
O=C(Nc1ccc2ncccc2c1)c1ccccc1 | - | . | - | - | - | -
CC(C)NC(=O)c1ccccc1-c1nc(-c2ccccc2Cl)no1 | - | . | - | 15.1µM | - | -
COc1ccc(C(=O)Nc2ccccc2C(=O)Nc2cccc(C)n2)cc1 | ? | . | - | 5.4µM | - | -
CSc1ccc(/C=N/Nc2cccc(C(=O)O)c2)cc1 | ? | 0.25µM | 0.073µM | 0.076µM | ? | 0.089µM
CC(C)C(=O)Nc1sc2c(c1-c1nc3ccccc3[nH]1)CCCC2 | - | - | - | ? | - | -
CN(C)S(=O)(=O)c1ccc(C(=O)Nc2ccnn2C2CCCCC2)cc1 | - | - | - | - | 25.9µM | -
O=C(c1cc(-c2ccccc2Cl)nc2ccccc12)N1CCOCC1 | - | . | - | - | - | -
Nc1c(Cl)ncnc1N/N=C/c1ccc(O)cc1 | - | . | ? | 13µM | ? | -
Cc1cc(C(=O)CSc2nnc(Cc3ccccc3)o2)c(C)n1Cc1ccc2c(c1)OCO2 | - | - | - | - | - | -
SMILES | NPC1 prom act | SMN2 splice enh | ELG1 genotox | FLuc modulator | ELG1 DNA repair | Rab9 promoter act
CCOC(=O)Cc1csc(NC(=S)NC(=O)c2cc(OC)cc(OC)c2)n1 | - | - | - | - | ? | -
C=CCn1cccc(C(=O)Nc2ccc(C)c(C)c2)c1=O | 1.6µM | . | ? | 11µM | ? | 2.2µM
CC1=CC(C)(C)[N+](C)(C)c2ccc(C)cc21 | - | - | - | - | - | -
Cc1ccc(C(=O)/C=C/c2ccc3ncccc3c2)cc1 | - | . | ? | 3.8µM | ? | -
Cc1ccc(C(=O)Oc2ccc(-c3nccc(-c4ccccn4)n3)cc2)cc1 | ? | ? | 10µM | - | ? | -
CN(C)CCCNC(=O)c1ccc(Oc2ccccc2)cc1 | - | - | - | - | - | -
COC(=O)c1ccc(OCC(=O)c2ccccc2OC)cc1 | - | - | - | ? | ? | -
Cn1c(=O)c2c(nc(SCC(=O)Nc3ccccc3F)n2Cc2ccc(Cl)cc2)n(C)c1=O | . | - | . | - | . | .
Nc1sc(-c2ccccc2)cc1-c1n[nH]c(=S)n1C1CCCCC1 | - | . | - | - | 21µM | -
Cc1cc(O)c(C(=O)/C=C/c2ccc(C(C)C)cc2)c(=O)o1 | ? | . | ? | 3.4µM | ? | 2.8µM
O=C(NCc1ccccc1)c1ccc2nc(N3CCOCC3)sc2c1 | - | . | - | ? | - | -
CCOC(=O)C(=Cc1cc(=O)c(OC)co1)C(=O)OCC | - | - | - | ? | 5.8µM | -
CCC(CC)N=C1NS(=O)(=O)c2cc([N+](=O)[O-])ccc21 | - | - | - | - | - | -
CCc1ccc(C(=O)CSc2n[nH]c(-c3ccncc3)n2)cc1 | - | - | - | 23.9µM | - | -
Cc1cc(C(=O)CSc2nnc(-c3cccs3)o2)c(C)n1-c1ccccc1 | - | - | - | 6.75µM | ? | -
COc1ccc(/C=C/C(=O)c2ccccc2)c(OC)c1 | 3.2µM | ? | ? | 2.4µM | ? | 1.8µM
O=C(CSc1nnc(-c2cccnc2)n1Cc1ccco1)Nc1nc(-c2ccc(F)cc2)cs1 | - | - | - | 15.1µM | 20.6µM | -
Cc1occc1C(=O)Nc1cccc(C(=O)O)c1 | 2.2µM | ? | ? | 9.5µM | ? | 2.8µM
Cc1cc(F)ccc1NC(=O)CN1C(=O)CCc2cc(S(=O)(=O)N3CCOCC3)ccc21 | . | . | . | - | . | .
COc1ccc2nc(NC(=O)CSc3nc(C)cc(C)n3)sc2c1 | - | - | - | - | ? | -
CCCCN(C(=O)C1CC1)C1CCS(=O)(=O)C1 (configuration not stated) | - | . | - | - | ? | -
O=C(/C=C/c1ccc(-c2ccccc2[N+](=O)[O-])o1)c1ccco1 | - | - | - | 19µM | - | ?
COC(=O)c1sc(NC(=O)/C=C/c2ccccc2Cl)nc1C | - | ? | - | - | - | -
COc1ccc(C(=O)NC2CCCc3c2cnn3-c2ccc(C)c(C)c2)c(OC)c1OC (configuration not stated) | - | . | - | - | 18µM | -
